# Test results reported in the supplement of paper PMC8699584.
# Counter-ions that a name gives are not always drawn. ± gives the standard deviation of the averaged measurements.
# Assays:
# Molm13 = assay: cell viability relative to DMSO control (bortezomib = 0%); higher = less growth inhibition; settings: 10 nM; 72 h
# Outline: (§1)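 Acute myeloid leukemia cells were plated at 1000 cells per well in 50 µL onto a 679-compound library of approved and investigational agents in 384-well plates and exposed to a single 10 nM dose for 72 h, in duplicate. Cell viability was measured by CellTiter-Glo luminescence on an EnVision reader. Readings were scaled to percentages by per-plate linear regression, with DMSO-treated cells set at 100% and positive-control-treated cells at 0%.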
# Mv4-11 = assay: as above; settings: 10 nM; 72 h
# Outline: as §1
SMILES,cell viability (Molm13),cell viability (Mv4-11)
COc1cc2ncn(-c3cc(OCc4ccccc4S(C)(=O)=O)c(C#N)s3)c2cc1OC,83.4 ± 8.5%,104 ± 5.9%
O=C(NCCCNc1nc(Nc2cccc(NC(=O)N3CCCC3)c2)ncc1I)c1cccs1,95.7 ± 9.5%,97.5 ± 5.3%
CC[C@@](C)(Nc1ccnc(-c2c[nH]c3ncccc23)n1)C(=O)NCC(F)(F)F [Decernotinib(VX-509)],98.6 ± 1.4%,89.3 ± 6.1%
Nc1nccc(Oc2ccc(NC(=O)c3c[nH]cc(-c4ccc(F)cc4)c3=O)cc2F)c1Cl,60.9 ± 5.7%,83.1 ± 3.7%
S=C(NCc1ccc2c(c1)OCO2)N1CCN(c2ncnc3c2oc2ccccc23)CC1 [Amuvatinib(MP470)],101 ± 10%,103 ± 15%
CC(C)(C)NS(=O)(=O)c1cncc(-c2cc(F)c3nc(N)nn3c2)c1,95.9 ± 22%,105 ± 1.1%
CC(=O)CC(c1ccccc1)c1c(O)c2ccccc2oc1=O (stereo not drawn) [Warfarin],109 ± 8.2%,103 ± 7%
Cc1ccc(NC(=O)c2ccc(CN3CCN(C)CC3)cc2)cc1Nc1nccc(-c2cccnc2)n1 [Imatinib Mesylate (STI571)],105 ± 13%,106 ± 7.4%
O=S(=O)(c1cccc2cnccc12)N1CCCNCC1 [HA-1077 (hydrochloride)],105 ± 14%,112 ± 3.5%
O=C(c1ccc(F)c(F)c1Nc1ccc(I)cc1F)N1CC(O)([C@@H]2CCCCN2)C1 [Cobimetinib],87.1 ± 14%,103.3 ± 0.5%
CCCCCCCCCCCCCCCCCCOP(=O)([O-])OC1CC[N+](C)(C)CC1 [Perifosine (KRX-0401)],93.8 ± 14%,110 ± 5.1%
NCCNS(=O)(=O)c1cccc2cnccc12 [H-9 (hydrochloride)],114 ± 24%,111 ± 4.7%
Cc1ccc2nc(-n3[nH]c(C)c(Cc4ccccc4)c3=O)[nH]c2c1,103 ± 0.84%,106 ± 4.3%
CC(C)n1nc(-c2ccc3oc(N)nc3c2)c2c(N)ncnc21,89.4 ± 12%,86.16 ± 0.51%
CN1CCN(c2nc(C3=C(c4c[nH]c5ccccc45)C(=O)NC3=O)c3ccccc3n2)CC1 [Sotrastaurin],99 ± 21%,109 ± 11%
CC(C)c1cnc(NC(=O)Cc2ccccc2)s1,92.8 ± 37%,98.7 ± 9.3%
Cn1cc(-c2cnn3c(N)c(Br)c([C@@H]4CCCNC4)nc23)cn1,92.5 ± 4.6%,104 ± 4.8%

SMILES,cell viability (Molm13),cell viability (Mv4-11)
Cn1cnc(N)c2ncnc1-2 [3-Methyladenine (3-MA)],98.3 ± 1.7%,77.5 ± 24%
COc1cc(CCc2cc(NC(=O)c3ccc(N4CC(C)NC(C)C4)cc3)n[nH]2)cc(OC)c1 (stereo not drawn),102 ± 17%,99.5 ± 2%
COc1ccc(CCNCc2ccc(OCc3ccc(Cl)nc3)c(OC)c2)cc1OC [SBE 13 hydrochloride],99.3 ± 18%,107 ± 3%
O=c1cc(-c2cccc3c2Sc2ccccc2S3)oc(N2CCOCC2)c1,104 ± 4.7%,103 ± 28%
Cc1ccc(F)c(NC(=O)Nc2ccc(-c3cccc4[nH]nc(N)c34)cc2)c1 [Linifanib (ABT-869)],61.8 ± 4%,73.9 ± 13%
COc1cc(Nc2ncc3c(n2)-c2ccc(Cl)cc2C(c2c(F)cccc2OC)=NC3)ccc1C(=O)O [MLN8237(Alisertib)],99.5 ± 6.3%,114 ± 4.2%
CNc1nc(Nc2cnn([C@H]3CCN(C4COC4)C[C@@H]3F)c2Cl)ncc1C(F)(F)F,99.6 ± 15%,106 ± 2.4%
c1cc(-c2cnn3cc(-c4ccc(N5CCNCC5)cc4)cnc23)c2cccnc2c1,107 ± 1.7%,103 ± 1.1%
FC(F)c1nc2ccccc2n1-c1nc(N2CCOCC2)nc(N2CCOCC2)n1,117 ± 11%,122 ± 12%
COc1cc2ccc(=O)oc2cc1O [Scopoletin],102.2 ± 0.33%,109.9 ± 0.78%
NC(=O)c1ccc2nc(-c3ccc(Oc4ccc(Cl)cc4)cc3)[nH]c2c1,100 ± 13%,114 ± 6.3%
CN1C/C=C/CCOc2cccc(c2)-c2ccnc(n2)Nc2cccc(c2)C1,86.77 ± 0.29%,102 ± 22%
C[C@@H]1O[C@@H](O[C@@H]2[C@@H](O)[C@H](OCCc3ccc(O)c(O)c3)O[C@H](CO)[C@H]2OC(=O)/C=C/c2ccc(O)c(O)c2)[C@H](O)[C@H](O)[C@H]1O [Verbascoside],89.4 ± 1.9%,91.6 ± 5.3%
CCN(CC)CCNC(=O)c1c(C)[nH]c(/C=C2\C(=O)Nc3ccc(F)cc32)c1C [Sunitinib (malate)],50.3 ± 5.7%,63.4 ± 1.2%
Cc1oncc1C(=O)Nc1ccc(C(F)(F)F)cc1 [Leflunomide],91.3 ± 23%,118 ± 29%
CS(=O)(=O)N1CCc2c(-c3cnc(N)nc3)nc(N3CCOCC3)nc21,119.7 ± 0.72%,126 ± 9.7%
O=C1NC(=O)/C(=C/c2ccc3c(c2)OC(F)(F)O3)S1,102 ± 18%,104 ± 34%
